Assay results published in PubChem BioAssay AID709 (SRMLSC, 2007).
Out of some 65,000 compounds screened, about 3,600 (5.5%) were called active. The sample as a whole holds a higher share of actives than the screen did. Unmarked numbers belong to inactive results.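 How the source made its calls: active means at 10 µM, mean starting fluorescence two-fold or more over control wells; inactive means the rest.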

Assay: intrinsic fluorescence of library compounds, ex339/em460 – biochemical, MLSMR library, data from DPM-DC assay, artefact control, profiling panel (AID 709);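 further: signal is the first read of a kinetic run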
Conditions: compound autofluorescence, ex339/em460 nm, NADH buffer; at 10 µM; stronger effect = higher value; 1 = no-compound wells, NADH background

Going from Cc1cc(/C=N/n2cnnc2)c(C)n1-c1ccc2ncccc2c1 to Cc1cc(=O)oc(C)c1C(=O)Nc1cnc2ccccc2c1, the fluorescence fold increase rises from 1.05 to 1.27.

Going from COc1ccc2nc(NC3=NCN(CC4CCCO4)CN3)nc(C)c2c1 (stereo not given) to COc1ccc(CNC(=O)c2cc3c(=O)n4ccccc4nc3n(CC3CCCO3)c2=N)cc1 (stereo not given), the fluorescence fold increase rises from 1.66 to 1.91.

First: Cc1cccc(N2CC(C)Cn3c2nc2c3c(=O)n(CC(=O)OCc3ccccc3)c(=O)n2C)c1 (stereo not given)
Second: CCOC(=O)CSc1nc2c(c(=O)n(Cc3ccccc3Cl)c(=O)n2C)n1C
The fluorescence fold increase of the first is higher: 1.1 for the first, 1.06 for the second.

Going from COc1cc(OC)c(C(=O)NC2CC(C)(C)NC(C)(C)C2)cc1OC to COc1cc(C2C(C#N)=C(N)Oc3n[nH]c(-c4ccccn4)c32)cc(OC)c1OC (stereo not given), the fluorescence fold increase falls from 1.16 to 1.09.

Compared with CSc1nc(O)c(Cc2ccccc2)c(=O)[nH]1, N#Cc1nc(Cc2ccccc2)oc1NCCc1ccccc1 is higher in fluorescence fold increase: 1.07 for the first, 1.1 for the second.

Going from Cc1ccc(C(=O)COc2cccc(NC(=O)c3ccco3)c2)cc1 to O=C(Nc1ccc(Oc2ccccc2)cc1)c1ccco1, the fluorescence fold increase falls from 1.18 to 1.11.

Compared with CC(C)C(c1nnnn1C1CCCC1)N1CCN(c2ccccc2F)CC1 (stereo not given), CCc1c(O)nc(SCC(=O)N2CCCCC2)n(-c2ccccc2C)c1=O is higher in fluorescence fold increase: 1.02 for the first, 1.04 for the second.

First: Cn1c(=O)c2c(nc(CN3CCOCC3)n2Cc2ccccc2)n(C)c1=O
Second: Cc1ccc(C2c3c(oc4ccc(C)cc4c3=O)C(=O)N2CCCN2CCOCC2)cc1 (stereo not given)
The fluorescence fold increase of the first is lower: 1.04 for the first, 1.09 for the second.

Compared with O=C(Cn1nc(Cc2cccnc2)c2ccccc2c1=O)NCC1CCCO1 (stereo not given), N#Cc1nc(COc2ccc(-c3ccccc3)cc2)oc1NCc1cccnc1 is higher in fluorescence fold increase: 1.03 for the first, 1.07 for the second.

Compared with CCOc1ccc2c(c1)cc(CN(C(=O)CC)C1CCCCC1)c1nnnn12, COc1cccc(-c2nc3cc(C)ccc3o2)c1 is lower in fluorescence fold increase: 1.21 for the first, 1.2 for the second.

First: Cc1ccc2nc(-c3ccccc3)cc(C(=O)O)c2c1
Second: Cc1ccc(S(=O)(=O)NCc2nc3ccccc3c(=O)n2N)cc1
The fluorescence fold increase of the first is higher: 1.22 for the first, 1.1 for the second.

Work on CC1CN(c2cc(=O)n(Cc3ccc(F)cc3)c(=O)[nH]2)CC(C)O1 (stereo not given) yielded a fluorescence fold increase of 1.08.

With CCOc1cc(NC(=O)c2ccco2)c(OCC)cc1NC(=O)COc1ccccc1 the fluorescence fold increase was 3.91 (active).
In the case of Cc1cccn2c(=O)c3cc(C#N)c(=NC(=O)c4cccnc4)n(CC4CCCO4)c3nc12 (stereo not given), the fluorescence fold increase is reported as 2.38 (active).
With Cc1cccn2c(=O)c3cc(C#N)c(=O)n(CCCN4CCOCC4)c3nc12 the fluorescence fold increase was 3.03 (active).
With CCc1ccc2oc(-c3ccc(N)cc3)nc2c1 the fluorescence fold increase was 2.12 (active).
In the case of N#Cc1nc(-c2ccc(OCc3ccccc3)cc2)oc1NCCCN1CCOCC1, the fluorescence fold increase is reported as 3.88 (active).
For Cc1ccc(NC(=O)c2cc(-c3ccc(C)o3)nc3ccccc23)nc1, the fluorescence fold increase was 2.48 (active).
With Cc1ccc(S(=O)(=O)c2c(N)n(C)c3nc4ccccc4nc23)cc1 the fluorescence fold increase was 3.95 (active).
